Bioassay records from PubChem.
HPGD block = inhibitors of human 15-hydroxyprostaglandin dehydrogenase (HPGD); purified HPGD, NADH fluorescence kinetic, PGE2 substrate; P15428; Potency, µM, inactives show top-dose activity change, negative = inhibition, usual class: inhibitors; 4.3% of 150,000 active; note: potency is the fitted concentration of half-maximal effect
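20 nM HPGD preincubated 15 min at room temperature with compound in 50 mM Tris-HCl pH 8, 0.01% Tween 20. Started with 1 mM NAD+ and 30 uM prostaglandin E2; NADH fluorescence (360/450 nm) read 5 times over 30-s intervals, last minus first.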
PNC assembly inh = blocks assembly of the perinucleolar compartment; PC3M PTB-GFP, PNC prevalence imaging, 16 h; hits give low values; activity change (PNC), negative = inhibition, % at 10 µM; 3.1% of 140,000 active; AID 2417;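 active = readout at or below -70, meaning at least 70% loss of cells showing the perinucleolar compartment, a nuclear body marking cancer cells; inconclusive = readout between -30 and a set limit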;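 note: plate controls were DMSO wells for no effect and camptothecin positive control wells for full effect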
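Read-out is percentage of cells bearing a perinucleolar compartment, from automated 20x imaging of fixed, Hoechst-stained PC3M PTB-GFP cells. Cells were seeded 4 h, then exposed 16 h to compound (23 nl of library stock) in duplicate plates.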
ALDH1A1 inh = inhibitors of human aldehyde dehydrogenase 1A1. P00352. Purified ALDH1A1, NADH fluorescence, propionaldehyde substrate. Potency, µM (top dose mostly 75.3 µM), for the others: at the top dose activity, negative = inhibition, hits mostly inhibitors. 7.3% of 220,000 active;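 note: potency is the fitted concentration of half-maximal effect; plate controls were no enzyme wells and a reference inhibitor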
Target sequence (P00352 whole entry, looked up): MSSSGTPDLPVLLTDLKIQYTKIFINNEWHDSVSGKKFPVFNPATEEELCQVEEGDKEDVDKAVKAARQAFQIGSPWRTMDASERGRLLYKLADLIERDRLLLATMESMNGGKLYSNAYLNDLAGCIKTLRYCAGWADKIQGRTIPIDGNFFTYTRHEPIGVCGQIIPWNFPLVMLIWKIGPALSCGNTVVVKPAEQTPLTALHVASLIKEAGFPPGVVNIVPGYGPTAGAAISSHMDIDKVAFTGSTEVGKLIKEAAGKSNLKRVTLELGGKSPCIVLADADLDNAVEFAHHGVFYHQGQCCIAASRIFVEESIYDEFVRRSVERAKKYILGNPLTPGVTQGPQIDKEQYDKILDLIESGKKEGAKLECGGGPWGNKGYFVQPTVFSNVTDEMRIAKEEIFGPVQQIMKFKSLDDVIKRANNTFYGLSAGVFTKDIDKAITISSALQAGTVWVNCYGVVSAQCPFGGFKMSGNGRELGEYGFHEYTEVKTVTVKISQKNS
An asterisk follows results filed as active; ? = inconclusive; nt = not tested or not shown; ! = repeats disagree; [ ] = remark or other dose. Most compounds without a hit are left out; they make up all but 11% or so of the library. Unless noted, calls come from the whole dose curve; as a rule, active = well fitted inhibition curve with a large enough effect (not every such curve was filed as active); inconclusive = small, poorly fitted or top-dose-only effect, or another doubt; inactive = no such curve, though single readings can be large or run the other way. Unless noted, % is set by controls: 0 for no effect and ±100 for the full control effect.

SMILES	HPGD block	PNC assembly inh	ALDH1A1 inh
CCCCn1c(SCc2ccc(Cl)cc2)nc2c1c(=O)[nH]c(=O)n2C	?	-13.1	28.2µM*
O=C(CSc1nc2[nH]ncc2c(=O)[nH]1)NCc1ccc(F)cc1	-5.1%	-19.3	15.0%
O=C(CC1Sc2ccccc2NC1=O)Nc1cccnc1 (stereo not drawn)	-5.6%	51.3	5.4%
S=C(NCC1CCCO1)N1CCN(Cc2ccccc2)CC1 (stereo not drawn)	nt	nt	25.1µM*
CCC(C)(C)NC(=O)C(c1ccncc1)N(C(=O)Cn1nnc2ccccc21)c1cc2c(cc1C(C)=O)OCO2 (stereo not drawn)	nt	nt	5.6%
O=C(O)C1CC=CCC1C(=O)Nc1cccc(Cl)c1 (stereo not drawn)	-29.4%	65.0	17.8µM*
COc1cc(N=Nc2c(O)c3ccccc3[nH]c2=O)c(OC)cc1N=Nc1ccccc1	nt	nt	15.8µM*
CN1C2CCC1CC(OC(=O)c1c[nH]c3ccccc13)C2 (stereo not drawn)	-9.6%	-89.0*	-9.0%
Cc1cc(C)c(-n2[nH]nnc2=S)c(C)c1	nt	nt	22.4µM*
O=C1CC(SCCO)C(=O)N1c1ccc(Oc2ccccc2)cc1 (stereo not drawn)	-14.5%	?	14.1µM*
COCCCNc1oc(COc2ccc(Cl)cc2Cl)nc1C#N	28.2µM*	?	0.4%
CCOC(=O)C1CCN(CC(O)COc2ccc(C(C)(C)C)cc2)CC1 (stereo not drawn)	-14.6%	0.9	?
CNc1c([N+](=O)[O-])cnn1-c1ccc(C)cc1	-22.5%	?	-4.9%
O=C(c1csnn1)N1CCC[C@@]2(CCN(Cc3ccccc3)C2)C1	2.5%	nt	12.4%
N#Cc1c(N)c(C(=O)c2ccccc2)n2c1CCCC2	-9.7%	11.0	-19.6%
C/C(N)=C(/C#N)C(=O)COC(=O)CCC1CCCC1	?	16.5	?
CCc1cccc2c(C(=O)CSc3nncn3C)c[nH]c12	nt	nt	10.0%
C=CCN(c1ccccc1C(=O)NCC(=O)O)S(=O)(=O)c1ccccc1C	nt	nt	2.4%
CC(=O)C(=Nc1ccccc1Cl)NNc1ccc(Cl)cc1	-28.0%	-5.6	?
CCn1c2ccccc2c2cc(C3C(C#N)=C(N)Oc4n[nH]c(COC)c43)ccc21 (stereo not drawn)	?	?	1.78µM*
CC(C)(C)NC(=O)c1ccccc1NC(=O)C1CCCO1 (stereo not drawn)	nt	nt	-2.8%
CCOC(=O)c1c(C)[nH]c(C(=O)OCC(=O)c2c(N)n(C)c(=O)n(C)c2=O)c1C	nt	nt	8.3%
CCOc1ccc(N2Cc3ccccc3C2)cc1	-25.3%	0.5	?
CC(=O)c1cc(C)ccc1OC(=O)CCN1C(=O)C2C3c4ccccc4C(c4ccccc43)C2C1=O (stereo not drawn)	-18.9%	-3.7	-0.9%
COc1ccc(C(=O)N[C@H](C(=O)OCc2cc(=O)oc3cc(C)ccc23)C(C)C)cc1	-26.5%	-28.1	11.2µM*
SMILES	HPGD block	PNC assembly inh	ALDH1A1 inh
COc1cc(NC(=O)CSc2nc3[nH]ncc3c(=O)n2-c2ccccc2C)cc(OC)c1OC	-8.2%	?	?
Cc1ccc2[nH]c(O)c(N=NC(=O)CCc3ccccc3)c2c1Br	-5.5%	-16.0	-3.4%
Nc1cccc(OCc2nc(N)nc(N)c2-c2ccc(Cl)cc2)c1	-5.1%	nt	-1.6%[13.5 µM]
CCOC(=O)c1cnn(-c2ccccc2)c1-n1cccc1C(=O)C(=O)Nc1ccccc1	-18.1%	-24.1	-1.0%
CC(C)c1ccc2c(c1)CC[C@H]1[C@@](C)(CN)CCC[C@@]21C	-5.3%	nt	-3.2%[13.5 µM]
CCCCc1c(O)nc(SCC(=O)N2CCOCC2)[nH]c1=O	3.5%	?	2.0%
C[C@@H](C(=O)NCC1CC1)[C@@H]1C[C@@]1(C)[C@@H](NC(=O)OCc1ccccc1)c1ccccc1	-24.9%	-2.6	-8.7%
CS(=O)(=O)N(CC(=O)NCc1ccccn1)Cc1ccc(Cl)cc1	-0.5%	?	7.94µM*
CCCn1c(N2CCN(CC(=O)Nc3ccc4c(c3)OCCO4)CC2)nc2ccccc21	-7.3%	-24.2	25.1µM*
N#C/C(=C/c1ccccc1[N+](=O)[O-])c1nnc2n1CCCCC2	2.51µM*	?	22.4µM*
Cc1ccc(-c2nn3c(C)nnc3s2)cc1NC(=O)c1ccc(-c2ccc(Cl)cc2Cl)o1	?	4.2	?
Cc1[nH]nc2c1C(c1ccc(F)cc1)C(C#N)=C(N)O2 (stereo not drawn)	-1.3%	16.4	?
CC(C)CC(NC(=O)c1ccccc1)C(=O)OCC(=O)Nc1ccc(S(N)(=O)=O)cc1 (stereo not drawn)	nt	nt	5.5%
C=CCOc1c2ccc(C(=O)NCc3ccccc3OC)cc2nn1C	?	55.5	?
COc1c2occc2c(OC)c2c(=O)cc(C(F)(F)C(F)(F)F)oc12	-19.1%	18.4	3.2%
CCCOc1ccc(Br)cc1/C=N/NC(=O)c1cc(OC)c(OC)c(OC)c1	-10.7%	?	-3.6%
CCOC(=O)N/N=C/C=C/c1ccccc1[N+](=O)[O-]	nt	nt	10µM*
O=C(O)c1n[nH]c2c1CCCC2	0.0%	20.1	4.0%
COc1ccccc1N1CCN(CC(=O)NCC2CCCO2)CC1 (stereo not drawn)	7.2%	-118.9*	?
O=C(COc1ccc(Cl)cc1)N1CCCCC1	25.1µM*	18.9	-0.6%
CC1CCc2c(sc(NC(=O)CSc3nnc(-c4ccccc4)o3)c2C#N)C1 (stereo not drawn)	-2.0%	-12.0	-10.1%
O=C(/C=C/c1ccccc1)NCCSc1ccc(Cl)cc1	-16.0%	53.2	-5.7%
Cc1ccc(NCc2nnc(SCC(=O)Nc3ncc(C)s3)n2CC2CCCO2)c(C)c1 (stereo not drawn)	-12.2%	-16.3	4.47µM*
COc1ccc2c(=O)c3c(=O)n(Cc4ccco4)c(-c4cc(OC)c(OC)c(OC)c4)nc3oc2c1	-24.1%	-14.7	-7.7%
O=C(Cc1cccs1)Nc1nnc(Cc2ccccc2)s1	-27.8%	19.2	?
SMILES	HPGD block	PNC assembly inh	ALDH1A1 inh
CN(C)CC[C@H](c1ccc(Br)cc1)c1ccccn1	-2.0%	nt	-9.6%[20.9 µM]
O=C(Cc1cccs1)N1CCCC(c2nc3c(nnn3Cc3ccc(F)cc3)c(=O)[nH]2)C1 (stereo not drawn)	28.2µM*	32.1	0.8%
O=C(NNc1ccccc1[N+](=O)[O-])Nc1ccc(Cl)c(Cl)c1	-18.6%	21.3	?
Cn1c(=O)c2c(nc(N3CCN(c4ccccc4)CC3)n2CCCc2ccccc2)n(C)c1=O	-0.3%	-18.3	?
COc1ccc2cc(CCN3C(=O)c4ccccc4C3=O)c(=O)[nH]c2c1	?	22.9	?
O=C(c1csc2ccccc12)N1CCN(c2ccccn2)CC1	-14.4%	?	?
N/C(=C/C(=O)c1ccccc1O)C(F)(F)F	-0.3%	?	4.8%
Cc1cccc(NC(=S)NC(C)(C)CC(C)(C)C)c1	nt	nt	3.3%
COc1ccc(CCNC(=O)Cc2cccs2)cc1	35.5µM*	-19.2	2.3%
COC(=O)c1ccc(CSc2nnc(Nc3ccc(OC)cc3)s2)o1	-9.5%	?	-0.4%
O=C(O)CC1(CC(=O)Nc2ccccc2C(=O)c2ccccc2)CCCC1	nt	nt	-13.8%
Cc1ccccc1C1CCCN(Cc2nc(CC3CC3)no2)C1 (stereo not drawn)	nt	nt	-1.6%
CC(C)(CO)[C@H](O)C(=O)NCCC(=O)O	2.9%	nt	-12.2%[20.9 µM]
